Compound activity (PubChem)
hgDAF12 agonist: agonists of H. glycines DAF-12 nuclear receptor. 370,000 tested, 1.8% active. HEK293 GAL4-hgDAF12 UAS-luciferase reporter, agonist luminescence; normalized to butyrate control. activation, % at 6.8 µM;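 active means activation above a cutoff set at the mean of all screened compounds plus 3 SD, cut at about 10% in these data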
DAX1 inh-1: NR0B1 (DAX1) inhibition; HEK293 Gal4-DAX1 luciferase reporter, luminescence; inhibition, % at 6.75 µM; 340,000 tested, 0.99% active; AID 504766;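 active means inhibition above the mean over all tested compounds plus 3 SD, cut at about 4.2% in these data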;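 further: inhibition shows as a rise in luminescence from relieved DAX1 repression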
Target sequence (P51843 207-470 limits assumed): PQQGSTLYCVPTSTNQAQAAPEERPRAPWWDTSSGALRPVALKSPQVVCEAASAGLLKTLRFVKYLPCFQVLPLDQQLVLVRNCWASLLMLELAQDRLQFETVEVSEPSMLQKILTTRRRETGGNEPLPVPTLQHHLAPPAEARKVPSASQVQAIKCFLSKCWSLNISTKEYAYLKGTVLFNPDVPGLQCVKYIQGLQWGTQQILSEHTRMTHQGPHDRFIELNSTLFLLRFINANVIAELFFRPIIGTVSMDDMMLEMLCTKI
SMARCA2 act: activators of SMARCA2 function. activation, % at 9.1 µM. MG213 cells, MMTV-luciferase reporter, dexamethasone, overnight. 370,000 tested, 1% active; in the data active means activation above about 7.8%
ssDAF-12 act: S. stercoralis DAF-12 activation, primary screen; 370,000 tested, 1% active; activation, % at 6.8 µM; HEK293 ssDAF-12/GRIP1 lit1-tk-luc reporter, luminescence; % of 3 µM dafachronic acid response; AID 652126;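 active means activation above the mean over all tested compounds plus 3 SD, cut at about 0.9% in these data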
hcDAF-12 act: H. contortus DAF-12 activation, primary screen; activation, % at 6.8 µM; HEK293 hcDAF-12 lit1-tk-luc reporter, luminescence; 0% DMSO, 100% Δ7-dafachronic acid; AID 652067; 370,000 tested, 1.4% active;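 active means activation above the mean of all tested compounds plus 3 SD, cut at about 5.5% in these data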
DAX1 inh-2: DAX1 (NR0B1) inhibition, primary screen; HEK293T StAR-luciferase reporter, SF-1/DAX-1 repression relief; inhibition, % at 6.8 µM; 370,000 tested, 1.1% active; AID 652010;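 active means inhibition above the mean over all tested compounds plus 3 SD, cut at about 3.6% in these data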;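 further: higher inhibition means more luminescence from relief of DAX-1 repression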
DAX1 conf: NR0B1 (human) inhibition, confirmation. shares compounds with DAX1 inh-2. HEK293T StAR-promoter luciferase reporter, SF-1/DAX-1 repression. inhibition, % at 6.8 µM. 2,400 tested, 87% active;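 active means inhibition above the average of every tested compound plus 3 SD, cut at about 3.8% in these data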;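 further: active compounds raise luminescence by relieving repression of the StAR reporter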
SF1 AF2mut Luc: counter-screen for DAX1 inhibitors: nonselective inhibitors with SF-1 AF2 mutant; shares compounds with DAX1 inh-2; HEK293 StAR-luciferase, luminescence; inhibition, % at 6.8 µM; 2,400 tested, 78% active;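 active means inhibition above the mean of all tested compounds plus 3 SD, cut at about 3% in these data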
SMARCA2 act conf: confirmation of SMARCA2 (BRM) function activators; AID 652260; shares compounds with SMARCA2 act; 3,500 tested, 30% active; MG213 cells, MMTV-luciferase with dexamethasone, luminescence, overnight; MG213 cells expressing E1A, Rb sequestered; DMSO wells 0%, reference activator 100%; activation, % at 9.1 µM;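 active means activation above its plate's cutoff, the mean activation of tested wells plus 3 SD, cut at about 7.9% in these data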
GAL4-VP16 Luc: activates GAL4-VP16 luciferase, flagging SMARCA2 activator hits; AID 686939; shares compounds with SMARCA2 act; HEK293 GAL4-VP16 pG5luc reporter, luciferase luminescence; scaled: DMSO wells 0%, SAHA wells 100%; activation, % at 9.1 µM; 3,500 tested, 41% active;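 active means activation above the solvent-only control well mean plus 3 SD, averaged across control plates, cut at about 5.2% in these data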
LXR ag: counter-screen for hcDAF-12 agonists: agonists of human LXR-beta; shares compounds with hcDAF-12 act; HEK293 Gal4-LXR tk-luc reporter, luminescence, 24 h; normalized: DMSO 0%, positive control 100%; activation, % at 6.8 µM; 3,400 tested, under 10 active; AID 743027;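 active means mean percent activation of the reporter above a cutoff set as the average over tested compounds plus their standard deviation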
hcDAF12 ag: confirmation of H. contortus DAF-12 agonists. 3,400 tested, 61% active. HEK293 hcDAF-12 lit1-tk-luc reporter, luminescence; % of Δ7-dafachronic acid response. shares compounds with hcDAF-12 act. activation, % at 6.8 µM;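 active means mean activation across triplicate tests above the threshold derived from the earlier primary screen, cut at about 5.5% in these data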
hgDAF12 ag: confirmation of H. glycines DAF-12 agonists | activation, % at 6.8 µM | shares compounds with hgDAF12 agonist | 3,300 tested, 80% active | HEK293 GAL4-hgDAF12 luciferase reporter, agonist mode; percent of butyrate response;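 active means mean activation over triplicate wells above the hit cutoff derived from the earlier primary screen, cut at about 11% in these data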
LXRb DAF12 ctr: LXR-beta agonism as DAF-12 counter-screen; shares compounds with hgDAF12 agonist; HEK293 Gal4-LXR luciferase reporter, 24 h; activation, % at 6.8 µM; 3,300 tested, under 10 active; AID 743051;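 active means mean activation of the triplicate above a set limit carried over from the primary screen, none filed active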
Each line names hits and unclear results; the compound was inactive in the other large screens (follow-up assays come after a bar, where shown). Only some compounds are listed: those with a hit (about 4.8% of all), similar ones and a draw of the others.

CCN(C(=O)CN1CCCc2cc(C)ccc21)c1c(N)n(Cc2ccccc2)c(=O)[nH]c1=O	none
Cc1ccc2cc(CCNC(=O)c3cccs3)c(=O)[nH]c2c1C	hgDAF12 agonist 19, DAX1 inh-2 5.6 | DAX1 conf 6.8 | SF1 AF2mut Luc 3.7 | hgDAF12 ag 18 | LXRb DAF12 ctr inactive
CN(C)S(=O)(=O)c1ccc(Cl)c(C(=O)NC2=NCCS2)c1	none
COc1ccc(-c2nnc(SCc3c(F)cccc3F)n2N)cc1	hgDAF12 agonist 13, DAX1 inh-2 7.5 (no result: DAX1 inh-1) | DAX1 conf 14 | SF1 AF2mut Luc 6.2 | hgDAF12 ag 15 | LXRb DAF12 ctr inactive
COc1ccc(OC)c(NC(=O)C23CCC(C)(C(=O)O2)C3(C)C)c1 (configuration not stated)	none
Cc1nc(-c2ccc(C(=O)Nc3ccc(F)cc3)cc2)cs1	none
COc1cc(SC)ccc1C(=O)Nc1ccccn1	hgDAF12 agonist 18.9, ssDAF-12 act 1.0, hcDAF-12 act 10.0, DAX1 inh-2 5.0 | DAX1 conf 9.6 | SF1 AF2mut Luc 5.2 | LXR ag inactive | hcDAF12 ag 7.2 | hgDAF12 ag 13.7 | LXRb DAF12 ctr inactive
O=C(Nc1ccc(NC(=O)c2ccco2)nc1)c1ccco1	hgDAF12 agonist 14.9, DAX1 inh-2 5.9 | DAX1 conf 10.2 | SF1 AF2mut Luc 2.9 | hgDAF12 ag 12.9 | LXRb DAF12 ctr inactive
Cc1ccc2nc(-c3ccc(F)cc3)c(Cc3ccccc3C(F)(F)F)n2c1	hgDAF12 agonist 14, ssDAF-12 act 1.7, DAX1 inh-2 4.7 (no result: DAX1 inh-1) | DAX1 conf inactive | SF1 AF2mut Luc 4.6 | hgDAF12 ag inactive | LXRb DAF12 ctr inactive
Cc1ccc(-c2cc(-c3ccccc3Cl)[nH]n2)c(O)c1	hgDAF12 agonist 19.8, DAX1 inh-1 6.8, SMARCA2 act 8.6, ssDAF-12 act 1.4, hcDAF-12 act 10.3, DAX1 inh-2 6.0 | DAX1 conf 13.8 | SF1 AF2mut Luc 8.0 | SMARCA2 act conf inactive | GAL4-VP16 Luc 10.7 | LXR ag inactive | hcDAF12 ag 10.9 | hgDAF12 ag 20.9 | LXRb DAF12 ctr inactive
O=C(Nc1ccccc1Cl)c1ccc2c(=O)n3c(nc2c1)CCC3	hgDAF12 agonist 14.5, DAX1 inh-2 11.7 | DAX1 conf 8.8 | SF1 AF2mut Luc 5.0 | hgDAF12 ag 14.0 | LXRb DAF12 ctr inactive
O=C(CCC(=O)c1cccs1)NCC(c1ccc(F)cc1)N1CCOCC1 (configuration not stated)	none
